High-throughput results as filed in PubChem.
IL1B cytotox: HUVEC cytotoxicity counter-screen, IL-1B stimulated | HUVEC cell count loss, Hoechst imaging | cell count reduction, % at 2 µM | actives 0.41% (n = 94,000) | AID 845;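 active = cell count reduction more than 3 SD above the screen-wide mean, cut at about 70% in these data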;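 also: normalized per plate to untreated control cells as the no-loss baseline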
NFkB transloc pot: enhances IL-1B driven NFkB nuclear translocation. HUVEC IL-1B NFkB p65 nuclear translocation imaging. activation, % at 2 µM. actives 0.3% (n = 94,000);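 active = activation above 40%, about the mean plus 3 SD, also judged a hit on visual image review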;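 also: percent activation is computed from the nuclear over cytoplasmic p65 intensity ratio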
VCAM1 TNFa inh: reduces TNF alpha induced VCAM1 expression in HUVEC | HUVEC TNFa-induced VCAM-1 immunofluorescence, high-content imaging | inhibition, % at 2 µM | actives 0.48% (n = 95,000) | AID 802;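 active = inhibition above the batch mean plus 3 SD, with images confirmed as a hit by eye, cut at about 37% in these data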;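 also: 0% = TNF-stimulated DMSO wells and 100% = unstimulated control wells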
TNFa cytotox: HUVEC cytotoxicity counter-screen, TNF alpha stimulated | actives 0.17% (n = 93,000) | HUVEC TNFalpha-stimulated, Hoechst cell count, imaging | AID 848 | cell count reduction, % at 2 µM;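 active = cell count reduction exceeding the screen mean by over 5 SD, scaled to untreated wells per plate, cut at about 78% in these data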;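 also: cells counted after 24 h of TNF alpha exposure following the 1 h pretreatment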
NFkB transloc inh: blocks IL-1B driven NFkB nuclear translocation in HUVEC cells; HUVEC IL-1B NFkB p65 nuclear translocation imaging; AID 796; inhibition, % at 2 µM; actives 0.43% (n = 94,000);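 active = inhibition above about 30% together with a positive call from visual inspection of the well image, limit read from the data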;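 also: nuclear over cytoplasmic p65 intensity ratio measured by imaging; 0% = IL-1B stimulated DMSO wells and 100% = unstimulated DMSO wells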
Numbers without * were called inactive; u = inconclusive; x = no result shown. In the library only some 1.5% were active in any assay of this set; here they are far more common.

SMILES	IL1B cytotox	NFkB transloc pot	VCAM1 TNFa inh	TNFa cytotox	NFkB transloc inh
Cc1ccccc1C(=O)Nc1ccccc1-n1cccc1	0	40*	-35	-3	-40
C=CCN1C(=O)C2C(C(=O)NC3CCCCC3)C3C=CC2(O3)C1C(=O)NC1CCCC1 (stereo unspecified)	90*	-100	-21	0	100*
O=C(O)c1cccc(S(=O)(=O)NCC2CCCO2)c1 (stereo unspecified)	90*	-93	-1	-26	93*
COc1cccc(OC)c1C(=O)N1CCN(S(=O)(=O)c2ccc(C)cc2)CC1	9	-32	12	-13	32*
Nc1nc(N)nc(-c2ccc(Cl)cc2)n1	-11	22	21	-11	-22
COc1ccccc1N(C)S(=O)(=O)c1ccc(C(=O)NCC(C)C)cc1	2	-13	74*	28	13
CC(CC1C(C#N)=C(N)SC(N)=C1C#N)c1ccccc1 (stereo unspecified)	6	2	11	25	-2
COc1ccccc1CC(NC(C)=O)C(=O)N1CCN(C(=O)Nc2ccccc2Cl)CC1 (stereo unspecified)	-5	-2	-5	-15	2
CC(C)Cn1cnc2c1c(=O)n(CC(=O)Nc1ccc3c(c1)OCO3)c(=O)n2Cc1ccccc1	72*	-33	-1	13	33*
COc1ccc(NC(=O)CSc2nnc(C3CCCCC3)n2-c2ccccc2)cc1	55	-81	15	-1	81*
O=C(CSc1c[nH]c2ccccc12)N1CCOCC1	-86	-11	10	-19	11
O=C(c1ccco1)N1c2ccccc2Sc2ccccc21	-7	7	0	4	-7
COc1ccc(CS(=O)(=O)/C(Cl)=C(/Cl)C(=O)Nc2ccc(OC)nc2)cc1	x	x	42*	14	x
CCSc1nc(C(F)(F)F)cc(=O)n1-c1ccccc1	9	3	7	10	-3
COc1ccccc1NC(=O)C1=C(C)Nc2nc(-c3cccs3)nn2C1c1cccnc1 (stereo unspecified)	-7	39	7	-34	-39
Cc1nn(-c2cc(C)c3ccccc3n2)c2c1C1C(C2)C1(C)C (stereo unspecified)	-41	35	60*	12	-35
O=C(NC1CC1)c1ccc(S(=O)(=O)NCC2CCCCC2)cc1	-3	4	51*	53	-4
COc1ccc2[nH]cc(C(=O)CN3CCN(C/C=C/c4ccccc4)CC3)c2c1	4	-36	10	21	36*
Cc1cccc(N(C)S(=O)(=O)c2ccc3[nH]c(=O)c(=O)[nH]c3c2)c1	73*	-9	-7	-16	9
COc1ccc(C(=O)CSc2nnc(COc3ccc(C#N)cc3)n2-c2ccccc2)cc1	-8	20	-5	-17	-20
CCOC(=O)C1=C(CSc2nc3c(cc2C#N)CN(C)CC3)OC(N)=C(C#N)C1c1ccccc1 (stereo unspecified)	-71	-5	u	99*	5
Cc1ccc(N(C(=O)C2CCCC2)C2C=CS(=O)(=O)C2)cc1C (stereo unspecified)	-20	44*	15	-1	-44
COC(=O)C1=C(C)N(Cc2ccc(C)cc2)C(=O)C1	-11	-5	-4	-2	5
CSc1cccc(NC(=O)Nc2ccc(Cl)cc2)c1	-11	-76	-3	-1	76*
c1ccc(Cn2cnc3ccccc32)cc1	95*	-3	-3	2	3
SMILES	IL1B cytotox	NFkB transloc pot	VCAM1 TNFa inh	TNFa cytotox	NFkB transloc inh
c1cc2c(cc1Nc1nc(-c3ccc4c(c3)OCO4)cs1)OCCO2	-49	12	-20	-16	-12
COCCN1C(=O)c2oc3cc(C)c(C)cc3c(=O)c2C1c1cccc(O)c1 (stereo unspecified)	-82	6	-18	9	-6
O=C(Nc1ccccc1)N1CCN(c2ncccn2)CC1	-9	-10	5	-9	10
O=C(N/C=N/OCc1ccc(Cl)cc1Cl)NOCc1ncc(C(F)(F)F)cc1Cl	-18	15	10	-2	-15
CC(OC(=O)c1snc(C(=O)NC2CCCCC2)c1N)C(=O)NC1CCCCC1 (stereo unspecified)	-44	29	x	x	-29
COC(=O)c1ccc2c(c1)C(C)(C)C(/C=C/c1ccc(OC)c(OC)c1OC)=[N+]2C	-2	-37	7	-5	37*
COC(=O)[C@H](C)NC(=O)NC1CCN(Cc2ccccc2)CC1	83*	1	14	0	-1
Cc1cccc2cc(C#N)c(SCC(=O)N3CC(=O)Nc4ccccc43)nc12	29	-9	94*	60	9
Cc1cccc(-c2c3c(=O)n(C)c(=O)n(C)c3c3nnc4ccccc4n23)c1	27	13	0	21	-13
Cc1ccc(S(=O)(=O)N2CCN(C(=O)c3ccccc3)CC2)cc1	-6	25	-1	2	-25
COC(=O)CN1C2(C#N)CCCCC2CC2CCCCC21C#N (stereo unspecified)	-15	14	-20	-18	-14
CCOC(=O)c1[nH]c(C)c(C(=O)OCC)c1C	41	-5	-9	2	5
CCCOc1ccc(C2/C(=C(\O)c3c(C)[nH]c(C(=O)OC)c3C)C(=O)C(=O)N2CCN(C)C)cc1 (stereo unspecified)	-5	3	11	-19	-3
COc1ccc([N+](=O)[O-])cc1NC(=S)Nc1ccccc1	-18	3	-30	-12	-3
Cc1cc2n(c(=O)c1C#N)CCCN2c1ccccc1	0	8	2	-5	-8
Cc1[nH]nc2ncc(C(=O)c3cc(F)ccc3O)cc12	-3	11	20	-5	-11
Cc1ccc(C(=O)c2cc([N+](=O)[O-])ccc2N2CCOCC2)c(C)c1	88*	-96	79*	54	96*
CC1(C)CC(=O)c2sc(NC(=O)c3cccs3)nc2C1	-17	-2	-35	-2	2
O=C(CSc1ncccc1-c1nc2ccccc2[nH]1)N1CCN(c2ccccc2F)CC1	85*	15	22	-12	-15
Cc1oc(-c2ccc(Cl)cc2)cc1-c1nn2c(-c3ccoc3C)nnc2s1	-21	-2	54*	x	2
O=C1c2ccccc2C(=O)N1CCCCN1CCN(CCCCN2C(=O)c3ccccc3C2=O)CC1	14	14	3	-16	-14
CCOc1cc(/C=N/NC(=O)CNc2ccc(C)cc2)ccc1OC(=O)c1ccccc1	x	x	0	6	x
CCNc1nc2c(c(=O)n(Cc3ccccc3)c(=O)n2C)n1Cc1ccccc1	-33	-12	-2	-35	12
CCc1ccc(NC(=O)CSc2nc3cc(C(=O)OC)ccc3c(=O)n2CC2CCCO2)cc1 (stereo unspecified)	10	-4	-11	2	4
CCN1CCCC1Cn1cnc2c([nH]c3cccc(Cl)c32)c1=O (stereo unspecified)	-11	-30	18	-55	30*
